Experimental data published in PubChem BioAssay (NCI).
This is part of a sample that, as a whole, favours compounds with a hit. Of some 83,000 tested, about 20% had one in any assay.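 Values shown are percent growth following 48 h exposure of cells in 96-well plates to a single concentration of compound; below 10 was considered active.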 Values without a mark were called inactive. Calls of active or inactive are those of the source.

How the values were obtained:
Test in all cases: NCI-60 one-dose screen, 48 h (100 = growth as untreated, 0 = no growth, -100 = all killed)
Conditions in all cases: 10 µM unless noted
SK-MEL-2 melanoma = tested on: SK-MEL-2 melanoma
EKVX NSCLC = tested on: EKVX NSCLC
SN12C renal = tested on: SN12C renal
UO-31 renal = tested on: UO-31 renal
TK-10 renal = tested on: TK-10 renal
ACHN renal = tested on: ACHN renal
CAKI-1 renal = tested on: CAKI-1 renal
A498 renal = tested on: A498 renal
CCRF-CEM leukemia = tested on: CCRF-CEM leukemia
MOLT-4 leukemia = tested on: MOLT-4 leukemia

Compound | growth (SK-MEL-2 melanoma) | growth (EKVX NSCLC) | growth (SN12C renal) | growth (UO-31 renal) | growth (TK-10 renal) | growth (ACHN renal) | growth (CAKI-1 renal) [%] | growth (A498 renal) | growth (CCRF-CEM leukemia) | growth (MOLT-4 leukemia)
Oc1ccc(Cc2ccc(O)c3ncccc23)c2cccnc12 | -17.9% (active) | 8.21% (active) | 8.11% (active) | 1.7% (active) | -9.53% (active) | -4.29% (active) | 16.2 | 5.58% (active) | 17.4% | 11.8%
CCN1C(=O)N(CC)C2C1NN=c1s/c(=C\c3ccc([N+](=O)[O-])cc3)c(=O)n12 (stereo not given) | 70.4% | 52.3% | 29.6% | 37.5% | 69.1% | 41.9% | 37.1 | 18.6% | 11.2% | 15.8%
Nc1nc(N)c2c(n1)NC(c1ccc3c(c1)OCO3)CC(c1cccc(Nc3ccncc3)c1)=N2 (stereo not given) | 86% | 89.1% | 94.6% | 96.1% | 99.6% | 110% | 78.8 | 93% | 70% | 71.2%
O=CN1N=C(c2cccc(Nc3ccncc3)c2)CC1c1ccc2c(c1)OCO2 (stereo not given) | 85.5% | 67.6% | 99.3% | 86.9% | 109% | 97.2% | 80.7 | 96.5% | 86.1% | 92.3%
O=c1ccc2c(ccc3ncccc32)o1 | 112% | 118% | 106% | 77.1% | 105% | 95.6% | 90 | 81.8% | 104% | 92.7%
CCN1C(=O)N(CC)C2C1NC(=S)N2/N=C/C=C/c1ccccc1 (stereo not given) | 10.6% | 27.8% | 26.2% | 40.7% | 49.6% | 22.8% | 27.2 | -6.35% (active) | 2.75% (active) | 8.08% (active)
Nc1ncnc2c1N=C(c1ccc([N+](=O)[O-])cc1)CC(c1ccc3c(c1)OCO3)N2 (stereo not given) | 59.6% | 86% | 102% | 55.7% | 107% | 88.3% | 89.6 | 87.4% | 65% | 84.1%
CCCn1cnc2c(c1=N)C(c1ccc(Cl)cc1)c1sc3c(F)cccc3c1O2 (stereo not given) | 103% | 80% | 69.3% | 50.5% | 102% | 84.1% | 70.6 | 94.7% | 64.4% | 56.7%
CC(C)c1nc(N(C)S(C)(=O)=O)nc(-c2ccc(F)cc2)c1/C=C/C(=O)C[C@@H](O)CC(=O)O | 81.1% | 107% | 110% | 93.1% | 88.4% | 108% | 98.5 | 106% | 102% | 107%
NCCCCCNc1noc(Cc2c[nH]c3cc(Br)ccc23)n1 | 4.12% (active) | 33% | 42.7% | 41.8% | 38.6% | 52.2% | 35.3 | 16.1% | 2.39% (active) | 29.3%
C/C=C(/C)C(=O)O[C@@H]1CC(C)(C)CC2C34OC(=O)[C@@]21CC[C@@]3(C)[C@]1(C)CCC2C(C)(C)C(=O)CC[C@]2(C)C1C[C@@H]4O (stereo not given in full) | 80.3% | 50.1% | 83.7% | 67.8% | 73.2% | 85.9% | 59.6 | 69.3% | 36.3% | 24.2%
c1ccc(-c2cn3nc(-c4c[nH]c5ccccc45)sc3n2)cc1 | 94.4% | 70.3% | 83% | 46.4% | 105% | 83.3% | 66.1 | 89.9% | 86.4% | 83.9%
O=C1C=CC2(O)OC(c3ccccc3)CC(=O)C2=C1O (stereo not given) | 102% | 89.1% | 78.9% | 62.7% | 126% | 97.8% | 86.5 | 96% | 46.1% | 77.8%
O=C1N/C(=N/N=C(c2ccccc2)c2ccccc2)S/C1=C\c1ccc(Br)cc1 | 96.7% | 101% | 98% | 73.1% | 107% | 97.7% | 77.2 | 89.2% | 84.4% | 106%
Nc1nc(=O)n([C@H]2CC=C(CO)O2)cc1F | 102% | 110% | 96.8% | 91.5% | 99.3% | 110% | 94.6 | 75.8% | 103% | 90.5%
O=C(Nc1cccc(Cn2c(=O)[nH]c3ccc(Oc4ncccn4)cc3c2=O)c1)c1cccc(Cl)c1 | 71.7% | 46.3% | 80.1% | 39.6% | 53.3% | 60% | 52.4 | 45.3% | 47.1% | 15.4%
COc1cc(C2=Nc3c(N)nc(N)nc3NC(c3cccc(Nc4ccnc5cc(C(F)(F)F)ccc45)c3)C2)cc(OC)c1OC (stereo not given) | 88% | 66% | 73% | 51.8% | 108% | 96.8% | 58.6 | 79.8% | 51.7% | 19.2%
COCCn1cc(-c2nc(-c3cc4cccnc4n3C)cs2)c2cc(OC)ccc21 | 56.3% | 24.8% | 73% | 51% | 19.5% | 64.2% | 74.5 | 46.6% | 28.8% | 48.5%
CC/C(=C(/c1ccc(Cl)cc1)c1ccc(OCCN2CCCC2)cc1)c1ccccc1 | 88% | 59.3% | 69.3% | 66.2% | 93.5% | 87.9% | 61.6 | 79.7% | 36.9% | 42.8%
C=C1CC[C@@H]2[C@](C)(COC(C)=O)[C@H](OC(C)=O)CC[C@@]2(C)[C@@H]1CC(Nc1ccc(S(=O)(=O)Nc2nccc(C)n2)cc1)C1=CCOC1=O (stereo not given in full) | 40.1% | 79.2% | 25.1% | 33.4% | 83% | -37.2% (active) | 61.4 | 96.8% | -19.2% (active) | -1.85% (active)
Nc1n[nH]c2cccc(C#Cc3cccc(C(=O)Nc4ccc(Cl)c(C(F)(F)F)c4)c3)c12 | 39.2% | 74.2% | 51.7% | 29.6% | 91.5% | 59.1% | 94.5 | 35.6% | 35.8% | 31.2%
O=c1cc(-c2nccc3c2[nH]c2ccccc23)c2cc(Cl)ccc2o1 | 30.2% | 62.1% | 62.4% | 58.1% | 85.3% | 47.3% | 54.6 | 31.8% | 31.2% | 44.3%
O=C(Nc1ncc(Cc2ccc(Cl)cc2)s1)c1ccc2c(c1)OCCO2 | 41% | 35.7% | 30.8% | 50.2% | 49.5% | 29.8% | 28.7 | -2.66% (active) | 15.4% | 6.99% (active)
COc1ccc(C(=O)C2OC3=C(C(=O)CC(C)(C)C3)C2c2cccc(Oc3ccccc3)c2)cc1 (stereo not given) | 93.4% | 85% | 89.5% | 74% | 91.5% | 91.8% | 81.7 | 62.9% | 84% | 83.4%
N#C/C(=N\Nc1ccccc1)C(=O)Nc1cc(-c2ccccc2)nn1-c1ccccc1 | 22.6% | 28.3% | 3.41% (active) | 29.7% | 38.6% | 39% | 37.9 | 1.62% (active) | 26.6% | 33.3%
COc1cccc(/C=C2\CCc3ccccc3C2=O)c1 | 82.9% | 87.9% | 84.6% | 72.5% | 94.4% | 95.7% | 77.3 | 95.2% | 37.7% | 71.6%
